Results taken from PubChem BioAssay AID1159580 (chemical genetic matrix, 2015).
Out of some 5,500 compounds screened, about 2,000 (36%) were called active. Not shown: some 18% with an inconclusive outcome. No stated cut-off is given here; in the data, active means normalized growth mostly below about 0.91 (no sharp cut-off); inconclusive means no clear call, values can overlap the other calls; inactive means mostly above about 0.92. This is one part of the list.

Experiment: chemical genetic growth profiling, strain panel (AID 1159580);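 further: tested at 20 µM; growth read once vehicle control cultures reached saturation at 30 °C; 1 = growth at the plate median or of vehicle wells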
Details: growth OD

Measured: normalized growth

O=C(N[C@@H](CO)[C@H](O)c1ccc([N+](=O)[O-])cc1)C(Cl)Cl
inactive: S. cerevisiae deletion strains, locus YJR075W, strain HOC1, stronger effect = lower value 1.02 | S. cerevisiae deletion strains, locus YKL009W, strain mrt4, stronger effect = lower value 1.01 | S. cerevisiae deletion strains, locus YKL068W, stronger effect = lower value 1 | S. cerevisiae deletion strains, locus YKL085W, strain MDH1 (second series), stronger effect = lower value 1 | S. cerevisiae deletion strains, locus YKL085W, strain MDH1, stronger effect = lower value 1 | S. cerevisiae deletion strains, locus YKL160W, strain elf1, stronger effect = lower value 1.04 | S. cerevisiae deletion strains, locus YKL190W, strain CNB1, stronger effect = lower value 1 | S. cerevisiae deletion strains, locus YKR001C, strain vps1, stronger effect = lower value 1 | S. cerevisiae deletion strains, locus YKR026C, strain gcn3, stronger effect = lower value 1.04 | S. cerevisiae deletion strains, locus YKR091W, strain srl3, stronger effect = lower value 0.999 | S. cerevisiae deletion strains, locus YLL001W, strain dnm1, stronger effect = lower value 1.01 | S. cerevisiae deletion strains, locus YLL026W, stronger effect = lower value 0.998 | S. cerevisiae deletion strains, locus YLL041C, strain sdh2, stronger effect = lower value 1.01 | S. cerevisiae deletion strains, locus YLR027C, strain aat2, stronger effect = lower value 1.02 | S. cerevisiae deletion strains, locus YLR039C, strain RIC1, stronger effect = lower value 1.01 | S. cerevisiae deletion strains, locus YLR058C, strain SHM2, stronger effect = lower value 1 | S. cerevisiae deletion strains, locus YLR102C, strain apc9, stronger effect = lower value 1.01 | S. cerevisiae deletion strains, locus YLR113W, strain HOG1, stronger effect = lower value 0.972 | S. cerevisiae deletion strains, locus YLR221C, strain rsa3, stronger effect = lower value 1.02 | S. cerevisiae deletion strains, locus YLR258W, strain gsy2, stronger effect = lower value 1.01 | S. cerevisiae deletion strains, locus YLR262C, strain YPT6 (second series), stronger effect = lower value 1.01 | S. cerevisiae deletion strains, locus YLR262C, strain YPT6, stronger effect = lower value 1.03 | S. cerevisiae deletion strains, locus YLR268W, strain sec22, stronger effect = lower value 1.05 | S. cerevisiae deletion strains, locus YLR320W, strain mms22, stronger effect = lower value 1 | S. cerevisiae deletion strains, locus YLR330W, strain CHS5, stronger effect = lower value 0.999 | S. cerevisiae deletion strains, locus YLR342W, strain FKS1 (second series), stronger effect = lower value 1.01 | S. cerevisiae deletion strains, locus YLR342W, strain FKS1, stronger effect = lower value 1.01 | S. cerevisiae deletion strains, locus YLR357W, strain rsc2, stronger effect = lower value 1.08 | S. cerevisiae deletion strains, locus YLR370C, strain arc18, stronger effect = lower value 1.02 | S. cerevisiae deletion strains, locus YLR371W, strain rom2, stronger effect = lower value 1.02 | S. cerevisiae deletion strains, locus YLR384C, strain iki3, stronger effect = lower value 1.02 | S. cerevisiae deletion strains, locus YLR418C, strain cdc73, stronger effect = lower value 1.01 | S. cerevisiae deletion strains, locus YML016C, strain PPZ1, stronger effect = lower value 1 | S. cerevisiae deletion strains, locus YML032C, strain rad52, stronger effect = lower value 1.03 | S. cerevisiae deletion strains, locus YML120C, strain ndi1, stronger effect = lower value 1 | S. cerevisiae deletion strains, locus YML124C, strain tub3, stronger effect = lower value 1 | S. cerevisiae deletion strains, locus YMR058W, strain fet3, stronger effect = lower value 1.01 | S. cerevisiae deletion strains, locus YMR078C, strain ctf18, stronger effect = lower value 1.01 | S. cerevisiae deletion strains, locus YMR125W, strain sto1, stronger effect = lower value 1.02 | S. cerevisiae deletion strains, locus YMR129W, stronger effect = lower value 1.02 | S. cerevisiae deletion strains, locus YMR205C, strain PFK2, stronger effect = lower value 1 | S. cerevisiae deletion strains, locus YMR223W, strain ubp8, stronger effect = lower value 0.974 | S. cerevisiae deletion strains, locus YMR231W, strain pep5, stronger effect = lower value 1.02 | S. cerevisiae deletion strains, locus YMR263W, strain SAP30, stronger effect = lower value 1.02 | S. cerevisiae deletion strains, locus YMR307W, strain GAS1, stronger effect = lower value 0.986 | S. cerevisiae deletion strains, locus YNL067W, strain RPL9B, stronger effect = lower value 1.03 | S. cerevisiae deletion strains, locus YNL071W, strain lat1, stronger effect = lower value 1.02 | S. cerevisiae deletion strains, locus YNL128W, strain TEP1, stronger effect = lower value 1.01 | S. cerevisiae deletion strains, locus YNL153C, strain GIM3, stronger effect = lower value 1.03 | S. cerevisiae deletion strains, locus YNL183C, strain NPR1, stronger effect = lower value 0.921 | S. cerevisiae deletion strains, locus YNL209W, strain ssb2, stronger effect = lower value 1.03 | S. cerevisiae deletion strains, locus YNL233W, strain BNI4, stronger effect = lower value 1.02 | S. cerevisiae deletion strains, locus YNL248C, strain rpa49, stronger effect = lower value 1.04 | S. cerevisiae deletion strains, locus YNL250W, strain rad50, stronger effect = lower value 1 | S. cerevisiae deletion strains, locus YNL271C, strain bni1, stronger effect = lower value 1.01 | S. cerevisiae deletion strains, locus YNL298W, strain CLA4, stronger effect = lower value 1.02 | S. cerevisiae deletion strains, locus YNL307C, strain MCK1, stronger effect = lower value 1.01 | S. cerevisiae deletion strains, locus YNL322C, strain KRE1 (second series), stronger effect = lower value 1.04 | S. cerevisiae deletion strains, locus YNL322C, strain KRE1, stronger effect = lower value 0.999 | S. cerevisiae deletion strains, locus YNR049C, strain mso1, stronger effect = lower value 1.01 | S. cerevisiae deletion strains, locus YNR052C, strain pop2, stronger effect = lower value 1.01 | S. cerevisiae deletion strains, locus YOL006C, strain TOP1, stronger effect = lower value 1.1 | S. cerevisiae deletion strains, locus YOL012C, strain htz1 1.24 | S. cerevisiae deletion strains, locus YOL147C, strain pex11, stronger effect = lower value 1.03 | S. cerevisiae deletion strains, locus YOR001W, strain rrp6, stronger effect = lower value 1.02 | S. cerevisiae deletion strains, locus YOR061W, strain CKA2, stronger effect = lower value 1.01 | S. cerevisiae deletion strains, locus YOR069W, strain VPS5, stronger effect = lower value 1 | S. cerevisiae deletion strains, locus YOR070C, strain gyp1, stronger effect = lower value 1 | S. cerevisiae deletion strains, locus YOR080W, strain dia2, stronger effect = lower value 1.02 | S. cerevisiae deletion strains, locus YOR083W, strain WHI5, stronger effect = lower value 0.984 | S. cerevisiae deletion strains, locus YOR106W, strain vam3, stronger effect = lower value 1.02 | S. cerevisiae deletion strains, locus YOR136W, strain idh2, stronger effect = lower value 0.998 | S. cerevisiae deletion strains, locus YOR144C, strain elg1, stronger effect = lower value 1.01 | S. cerevisiae deletion strains, locus YOR184W, strain ser1, stronger effect = lower value 1 | S. cerevisiae deletion strains, locus YOR231W, strain MKK1, stronger effect = lower value 0.956 | S. cerevisiae deletion strains, locus YOR265W, strain rbl2, stronger effect = lower value 1.02 | S. cerevisiae deletion strains, locus YOR270C, strain vph1, stronger effect = lower value 1.07 | S. cerevisiae deletion strains, locus YOR290C, strain snf2, stronger effect = lower value 1.02 | S. cerevisiae deletion strains, locus YOR316C, strain cot1, stronger effect = lower value 1.01 | S. cerevisiae deletion strains, locus YPL051W, strain arl3, stronger effect = lower value 1.02 | S. cerevisiae deletion strains, locus YPL055C, strain LGE1, stronger effect = lower value 0.986 | S. cerevisiae deletion strains, locus YPL078C, strain atp4, stronger effect = lower value 1.03 | S. cerevisiae deletion strains, locus YPL106C, strain sse1, stronger effect = lower value 1.01 | S. cerevisiae deletion strains, locus YPL240C, strain hsp82, stronger effect = lower value 1.01 | S. cerevisiae deletion strains, locus YPL241C, strain CIN2, stronger effect = lower value 1 | S. cerevisiae deletion strains, locus YPL256C, strain CLN2, stronger effect = lower value 0.955 | S. cerevisiae deletion strains, locus YPR119W, strain clb2, stronger effect = lower value 1 | S. cerevisiae deletion strains, locus YPR141C, strain kar3, stronger effect = lower value 0.995 | S. cerevisiae deletion strains, locus YPR163C, strain tif3, stronger effect = lower value 1.02 | S. cerevisiae deletion strains, locus YPR167C, strain met16, stronger effect = lower value 0.999 | S. cerevisiae deletion strains, strain wtn01, stronger effect = lower value 1.04 | S. cerevisiae strains, strain wild type, stronger effect = lower value 1
